Among the data in PubChem BioAssay are viability increase values, retold here.

Values without a mark were called inactive.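 How the source made its calls: active means viability increase at or above a cutoff of the median across tested compounds plus 3 SD (cut at about 8.5% in these data, passing the limit was not always enough); inconclusive means some gains above the cutoff, reason not given; inactive means the rest.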

The experiment in a line: doxorubicin toxicity protection in MRP-1 cells – H69AR cells, CellTiter-Glo, duplicate, MRP-1 activator project, pilot screen (AID 807).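 Further: compound pretreatment 18-22 h then 72 h combined with doxorubicin; 0% = doxorubicin alone and 100% = vehicle without doxorubicin.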 The conditions noted are these: H69AR viability with doxorubicin, CellTiter-Glo luminescence; at 10 µM; active compounds read high. For orientation: Cellular ATP, detected with luciferase, serves as a proxy for viable cell number.
In the case of `COCCCN1C(=O)C(O)=C(C(=O)c2ccc(C)o2)C1c1cccc(Br)c1` (stereo not drawn), the viability increase is -0.41%.
The result for `CCOc1ccc(OCC)c(S(=O)(=O)NCCCN2CCOCC2)c1` reads -0.25%; that for `CC1CCc2nn(CC(=O)NCCCN3CCCC3=O)cc2C1` (stereo not drawn), -1.1%; that for `Clc1ccc(Cc2nnc(-c3ccccc3Br)o2)cc1`, 4.88%.
For `Cc1cc(C)c(C)c(OCC(=O)NCCN(C)C)c1` the value was -1.08%.
For `COC(=O)CCS(=O)(=O)c1cc(Cl)ccc1Cl` the value was -1.81%; for `Cn1cccc1Cc1nnc(SCC(=O)N2CCCC2)n1CCc1ccccc1`, -1.41%; for `CC1NC(=O)NC1CCCCC(=O)O` (stereo not drawn), 1.3%.
`CCOC(=O)c1cc(-c2ccc(F)cc2)n(CC(=O)Nc2nccs2)c1C`: the viability increase was -5.35%.
The result for `Cn1c(SCC(=O)Nc2ccccc2F)nnc1-c1cccnc1` reads -0.11%; that for `CCn1cc(C(=O)Nc2ccc3c(c2)OCCO3)c2cc(OC)c(OC)cc2c1=O`, -6.05%.
The result for `O=C1c2ccccc2C(=O)N1CCCc1nc(-c2ccc(Cl)cc2)no1` reads -1.79%; that for `CN1C(=O)c2cccc(NC(=O)Cc3ccccc3)c2C1=O`, -1.47%.
For `CCc1c(C(C)O)oc2ccc3c(C)cc(=O)oc3c12` (stereo not drawn) the value was -3.86%; for `O=C(NCCc1ccccc1)c1ccncc1`, -0.91%; for `Cc1onc(-c2ccccc2Cl)c1C(=O)N(C)C1CCCCC1`, -2.42%.
Take `CCN(CC(=O)NCc1ccc(F)cc1)C(=O)C1CCN(C(=O)Nc2ccccc2)CC1`: the viability increase was -0.13%.
The result for `CCCCCn1c(=N)n(CC(O)COc2ccccc2OC)c2ccccc21` (stereo not drawn) reads -7.9%; that for `N#CC1=C(N)Oc2c(sc3ccccc23)C1c1ccco1` (stereo not drawn), -4.53%.
The result for `COc1ccccc1N1CCN(Cc2cc(Br)c(O)c3ncccc23)CC1` reads -6.58%.
The result for `CC(=O)Nc1ccc(S(=O)(=O)N2CCN(c3nc(NC4CCCC4)c4ccccc4n3)CC2)cc1` reads -8.11%.
`COc1cc(NC(=O)c2c(-c3ccccc3Cl)noc2C)c2ncccc2c1`: the viability increase is -0.47%.
The result for `O=C(O)CCc1ccc(-c2cccs2)n1NC(=O)c1ccc(Cl)cc1` reads -3.75%.
